Our source for the outcome and AC50 values is PubChem BioAssay (EPA / NIEHS).

Inconclusive results are not listed. Calls of active or inactive are those of the source. The calls were made as follows, unless noted: active = hit-call score of the fitted dose curve at least 0.9, where 1 is the maximum; inconclusive = response in the unintended direction; inactive = score below 0.9.

A short description of experiment [1]: Tanguay_ZF_120hpf_AXIS_legacy: (Legacy) Oregon State University Tanguay Lab 120 Hour Post-fertilization zebrafish Assay for Body Axis Malformation (AID 2283635). The method in brief: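 Chorion is removed with pronase at 4 hpf, then single 6 hpf embryos are dosed (final DMSO 0.64%) and held statically at 28C in sealed, foil-covered plates. At 120 hpf body axis malformation is recorded as present or absent.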

Experiment [2] in a line: Tanguay_ZF_120hpf_SNOU_legacy: (Legacy) Oregon State University Tanguay Lab 120 Hour Post-fertilization zebrafish Assay for Snout Malformation (AID 2283637). The method in brief:
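Binary brightfield scoring of snout malformation at 120 hpf. Dechorionated 5D wild-type embryos, one per well, static exposure from 6 hpf at 28C, sealed and dark; final DMSO 0.64% (vol/vol), DMSO as baseline; 5uM trimethyltin chloride positive control.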

Experiment [3] can be described thus: Tanguay_ZF_120hpf_JAW_legacy: (Legacy) Oregon State University Tanguay Lab 120 Hour Post-fertilization zebrafish Assay for Jaw Malformation (AID 2283638). The method in brief:
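Steps: dechorionate 4 hpf embryos (pronase); plate 1/well at 6 hpf; add test chemical, 0.64% DMSO final; seal, cover, hold at 28C statically to 120 hpf; score jaw defect presence/absence microscopically. Dead embryos not scored.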

Experiment [4] is described as follows: Tanguay_ZF_120hpf_OTIC_legacy: (Legacy) Oregon State University Tanguay Lab 120 Hour Post-fertilization zebrafish Assay for Otic Vesicle Malformation (AID 2283639). The method in brief:
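Wild-type zebrafish larvae, whole-embryo exposure from early stage to 120 hpf at 28C. Binary brightfield scoring of otic vesicle morphology, fitted in the positive direction against the DMSO baseline.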

Experiment [5] is described as follows: Tanguay_ZF_120hpf_PE_legacy: (Legacy) Oregon State University Tanguay Lab 120 Hour Post-fertilization zebrafish Assay for Pericardial Edema (AID 2283640). The method in brief: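 Embryos from wild-type 5D adults were staged, then dosed in 0.64% DMSO. They were kept sealed in the dark at 28C until 120 hpf. Pericardial edema was then recorded as present or absent.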

Experiment [6] in a line: Tanguay_ZF_120hpf_BRAI_legacy: (Legacy) Oregon State University Tanguay Lab 120 Hour Post-fertilization zebrafish Assay for Brain Malformation (AID 2283641). The method in brief: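 Wild-type 5D larvae, static waterborne exposure to 120 hpf, 28C, 0.64% v/v DMSO. Brightfield scoring of brain defects, binary; dead embryos excluded. Positive ctrl 5uM trimethyltin chloride.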

Experiment [7] is described as follows: Tanguay_ZF_120hpf_PFIN_legacy: (Legacy) Oregon State University Tanguay Lab 120 Hour Post-fertilization zebrafish Assay for Pectoral Fin Malformation (AID 2283648).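 Also: each larva judged yes or no for fin defect by brightfield with dead larvae skipped.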 The method in brief:
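Binary pectoral fin malformation call at 120 hpf by brightfield microscopy; 5D wild-type zebrafish, chorion removed at 4 hpf, one embryo per well from 6 hpf, static exposure at 28C; DMSO (0.64% final) as baseline.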

Experiment [8] can be described thus: Tanguay_ZF_120hpf_CFIN_legacy: (Legacy) Oregon State University Tanguay Lab 120 Hour Post-fertilization zebrafish Assay for Caudal Fin Malformation (AID 2283649). The method in brief: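 Binary presence or absence of caudal fin malformation at 120 hpf, read by brightfield microscopy, with DMSO as baseline. Larvae came from 5D wild-type embryos exposed statically from 6 hpf at 28C after pronase dechorionation.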

Experiment [9] is described as follows: Tanguay_ZF_120hpf_CIRC_legacy: (Legacy) Oregon State University Tanguay Lab 120 Hour Post-fertilization zebrafish Assay for Circulatory Malformation (AID 2283651). The method in brief:
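Binary circulatory-malformation call at 120 hpf via brightfield imaging, relative to DMSO controls. Embryos (5D strain, chorion removed) received static, light-shielded exposure at 28C.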

Experiment [10] in a line: Tanguay_ZF_120hpf_TRUN_legacy: (Legacy) Oregon State University Tanguay Lab 120 Hour Post-fertilization zebrafish Assay for Truncated Body (AID 2283655). The method in brief: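 Truncated body is recorded as a binary endpoint at 120 hpf by brightfield imaging of wild-type 5D larvae. Exposure runs statically from 6 hpf at 28C with 0.64% DMSO; embryos dying earlier are not scored.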

Experiment [11] is described as follows: Tanguay_ZF_120hpf_YSE_legacy: (Legacy) Oregon State University Tanguay Lab 120 Hour Post-fertilization zebrafish Assay for Yolk Sac Edema (AID 2283634).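 As to AC50: actives raise the incidence of yolk sac edema above the DMSO baseline.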 The method in brief: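 Dechorionate (pronase, 4 hpf) → place one 6 hpf embryo per well → static compound exposure, sealed and foil-covered, 28C, to 120 hpf → record yolk sac edema as present or absent. Final DMSO 0.64%.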

The nature of experiment [12]: Tanguay_ZF_120hpf_PIG_legacy: (Legacy) Oregon State University Tanguay Lab 120 Hour Post-fertilization zebrafish Assay for Pigmentation Malformation (AID 2283650).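 Also: dechorionated Tropical 5D zebrafish embryos exposed singly from 6 to 120 hpf.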 The method in brief: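 Brightfield scoring of pigmentation malformation at 120 hpf, recorded as binary present/absent per larva. Exposure: dechorionated 5D wild-type embryos, one per well, static from 6 hpf at 28C, final DMSO 0.64% (vol/vol). Dead embryos not scored.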

Experiment [13] can be described thus: Tanguay_ZF_120hpf_SWIM_legacy: (Legacy) Oregon State University Tanguay Lab 120 Hour Post-fertilization zebrafish Assay for Swim Bladder Malformation (AID 2283654).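 Also: swim bladder malformation in each larva scored yes or no under brightfield.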 The method in brief:
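Tropical 5D embryos dechorionated at 4 hpf; 1 embryo/well from 6 hpf; static, sealed, dark exposure at 28C until 120 hpf; final DMSO 0.64%; 5uM trimethyltin chloride positive control; swim bladder defect recorded yes/no; dead embryos not scored.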

A short description of experiment [14]: Tanguay_ZF_120hpf_SOMI_legacy: (Legacy) Oregon State University Tanguay Lab 120 Hour Post-fertilization zebrafish Assay for Somite Malformation (AID 2283647). The method in brief: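 Read-out: presence or absence of somite malformation in 120 hpf larvae, gain-of-signal relative to DMSO baseline. Embryos lacked chorion (pronase, 4 hpf) and were exposed statically from 6 hpf at 28C; dead larvae not scored.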

Read-out in experiment [15]: solute carrier (SLC22A6), SLC22A6 (gene 9356)
Briefly: LTEA_HepaRG_SLC22A6: Life Technologies and Expression Analysis (LTEA) Assay for solute carrier (SLC22A6) using HepaRG (AID 2283653; active = hit-call score of the fitted dose curve at least 0.9, where 1 is the maximum; inactive = score below 0.9). The settings on record: mRNA level, 48 h; actives raise or lower the signal. The method in brief: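 Read-out is SLC22A6 transcript level by qRT-PCR, normalised to three housekeeping genes and fitted for gain or loss relative to 0.5% DMSO vehicle. Human HepaRG cells received chemicals at up to 100 uM for 48 h.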

Read-out in experiment [16]: solute carrier (SLC10A1), SLC10A1 (gene 6554)
Briefly: LTEA_HepaRG_SLC10A1: Life Technologies and Expression Analysis (LTEA) Assay for solute carrier (SLC10A1) using HepaRG (AID 2283657; active = hit-call score of the fitted dose curve at least 0.9, where 1 is the maximum; inactive = score below 0.9). Particulars: mRNA level, 48 h; actives raise or lower the signal. The method in brief:
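HepaRG, 48 h exposure, 8-pt half-log curve from 100 uM in 0.5% DMSO, duplicates. Read-out: TaqMan qRT-PCR of SLC10A1 mRNA, normalized to three housekeeping genes. Gain/loss fit vs DMSO baseline.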

Read-out in experiment [17]: matrix metalloproteinase-1 (MMP1), MMP1 (gene 4312)
Briefly: LTEA_HepaRG_MMP1: Life Technologies and Expression Analysis (LTEA) Assay for matrix metalloproteinase-1 (MMP1) using HepaRG (AID 2283658; active = hit-call score of the fitted dose curve at least 0.9, where 1 is the maximum; inactive = score below 0.9). Particulars: mRNA level, 48 h; actives raise or lower the signal. The method in brief: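 HepaRG, ~100,000 cells/well, 48 h pre-culture; serum-free induction medium; test chemical 8 conc (max 100 uM, half-log), duplicate, 48 h; 0.5% DMSO; qRT-PCR MMP1, housekeeping-normalized; gain/loss fit vs DMSO.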

Experiment [18] in a line: Tanguay_ZF_120hpf_NC_legacy: (Legacy) Oregon State University Tanguay Lab 120 Hour Post-fertilization zebrafish Assay for Notochord and Tail Malformation (AID 2283656). The method in brief: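 Binary notochord-distortion calls, made by brightfield inspection, form the read-out; activity is fitted in the positive direction against DMSO. Exposure ran statically from 6 to 120 hpf at 28C with 0.64% DMSO.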

Read-out in experiment [19]: kallikrein-3 (KLK3), KLK3 (gene 354)
Put plainly: LTEA_HepaRG_KLK3: Life Technologies and Expression Analysis (LTEA) Assay for kallikrein-3 (KLK3) using HepaRG (AID 2283652; active = hit-call score of the fitted dose curve at least 0.9, where 1 is the maximum; inactive = score below 0.9). Particulars: mRNA level, 48 h; actives raise or lower the signal. The method in brief:
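KLK3 transcript levels were measured by TaqMan qRT-PCR with normalisation to three housekeeping genes. HepaRG cultures received chemicals for 48 h at up to 100 uM (half-log, 8 points, 0.5% DMSO vehicle), fitted in both directions against DMSO.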

In the case of `Cc1cc(C2CC2)nc(Nc2ccccc2)n1`, the molecule was classed as inactive in experiment [1], in experiment [2], in experiment [3], in [4], in [5] and in experiment [6]. Further, the molecule was classed as inactive in experiment [7], in [8], in experiment [9] and in experiment [10].

For `CCCCSP(=O)(SCCCC)SCCCC`, in [11], the AC50 is 7.24 µM (active). For the same molecule, the outcome in experiment [1], in experiment [2], in [4], in experiment [5], in experiment [6] and in [7] was inactive. For the same molecule, the molecule was classed as inactive in experiment [8], in [12], in experiment [9], in [13] and in [10].

Turning to `C#CC(C)(C)NC(=O)c1cc(Cl)cc(Cl)c1`, the molecule was called inactive in [11], in experiment [1], in experiment [3], in experiment [4], in experiment [5] and in experiment [14]. The call in [8], in experiment [12] and in experiment [9] was inactive.

With `CCOP(=S)(OCC)Oc1cc(C)nc(C(C)C)n1`, the result in [11], in experiment [2], in [4], in experiment [5], in experiment [7] and in experiment [8] was inactive. Besides, the outcome in experiment [12], in experiment [9] and in experiment [10] was inactive.

Turning to `CCc1cccc(CC)c1N(COC)C(=O)CCl`, the call in experiment [11], in [1], in [2], in experiment [3], in experiment [4] and in experiment [5] was inactive. Moreover, the result in [6], in experiment [7], in [12], in experiment [9], in experiment [15] and in experiment [10] was inactive. In addition, the molecule was called inactive in [16] and in experiment [17].

With `CCOP(=S)(OCC)OC(Cl)C(Cl)(Cl)Cl` (stereo not given), the result in experiment [11], in [1], in [2], in experiment [3], in experiment [4] and in experiment [5] was inactive. Also, the molecule was classed as inactive in experiment [6], in experiment [7], in [8], in [12] and in experiment [10].

Regarding `O=[N+]([O-])c1cc(C(F)(F)F)c(Cl)c([N+](=O)[O-])c1Nc1ncc(C(F)(F)F)cc1Cl`, the call in experiment [11], in experiment [1], in experiment [2], in [3], in experiment [4] and in [5] was inactive. Moreover, the call in experiment [6], in experiment [7], in experiment [8], in [12], in experiment [9] and in [10] was inactive.

As for `CCC(=NOC/C=C/Cl)C1=C(O)CC(C2CCOCC2)CC1=O` (stereo not given), the molecule was classed as inactive in [11], in experiment [1], in experiment [2], in [3], in experiment [4] and in experiment [5]. Also, the result in [6], in experiment [7], in [8], in [12], in experiment [9] and in experiment [10] was inactive. The molecule was classed as inactive in [18].

In the case of `CC1(C(=O)Nc2ccc(O)c(Cl)c2Cl)CCCCC1`, the outcome in [11], in experiment [1], in [2], in [3], in experiment [5] and in [6] was inactive. Also, the outcome in experiment [7], in [8], in experiment [12], in experiment [9], in experiment [19] and in experiment [15] was inactive. Besides, the outcome in [13], in [10], in experiment [16] and in experiment [17] was inactive.

Take `CC(COc1ccc(Oc2ccccc2)cc1)Oc1ccccn1` (stereo not given): the molecule was classed as inactive in [1], in experiment [2], in experiment [3], in [4], in experiment [5] and in [6]. The call in [7], in experiment [8], in [12], in experiment [19], in experiment [15] and in experiment [10] was inactive. Besides, the molecule was classed as inactive in experiment [17]. Further, the AC50 in [16] was 27.9 µM (active).
